Laboratory results published in PubChem BioAssay (Tox21).
Records with an inconclusive call do not appear. Activity calls are given as the source filed them. Unless noted, the call rests on the fitted dose curve.

Assays:
[1] = biological target: Thyrotropin receptor (Homo sapiens) (UniProt P16473); assay: qHTS assay to identify small molecule agonists of the thyroid stimulating hormone receptor (TSHR) signaling pathway (AID 1224843); further: nearly all actives have a fitted effect of over 45% in size
In short: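 Steps: seed 800 TSHR-HEK293 cells per well; add test compound and hold 30 min at ambient temperature; dispense cAMP-d2 then anti-cAMP cryptate; incubate 1 h at ambient; measure fluorescence intensity.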

[2] = qHTS assay to identify small molecule agonists of the hypoxia (HIF-1) signaling pathway - cell viability counter screen (AID 1224844); further: nearly all actives have a fitted effect of over 50% in size
In short: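 Multiplexed with the HRE beta-lactamase assay, this viability read used CellTiter-Glo luminescence (30 min, RT) on HRE-bla ME-180 cells treated 17 hrs with compounds in 0.5% dialyzed FBS medium.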

[3] = qHTS assay to identify small molecule agonists of H2AX (AID 1224845; active means well fitted activation curve with a large enough effect in the signal ratio in the repeat runs, not every such curve was filed as active; the % refers to the signal ratio)
In short: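 Wild-type CHO-K1 cells, plated overnight, exposed 3hr at 37C to 15 concentrations (0.76% DMSO final). Lysed, then HTRF anti-pH2AX (S139) cryptate and anti-H2AX-d2 antibodies, 24 hr room temperature; 665/620 nm emission read.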

[4] = qHTS assay to identify small molecule agonists of the hypoxia (HIF-1) signaling pathway (AID 1224846; active means well fitted activation curve with a large enough effect in the signal ratio in the repeat runs, not every such curve was filed as active; the % refers to the signal ratio)
In short: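 Hypoxia-pathway activation was scored as increased beta-lactamase from an HRE-controlled reporter in ME-180 cells; plated at 2,000 cells per well with 0.5% dialyzed FBS, they were exposed 17 hrs to compounds and then given CCF4-AM.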

[5] = qHTS assay to identify small molecule agonists of H2AX - cell viability counter screen (AID 1224847); further: top concentration of the series differs between compounds; nearly all actives have a fitted effect of over 30% in size
In short: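 Cytotoxicity counter screen in wild-type CHO-K1 cells: a 3 hr compound treatment at 37C across 15 concentrations, followed by CellTiter-Glo luminescence to gauge viable cells.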

[6] = qHTS assay to identify small molecule antagonists of the estrogen related receptor (ERR) signaling pathway from Tox21 library (AID 1224848; active means well fitted curve in the direction sought with a large enough effect in the repeat runs; an effect the other way counts as inactive or inconclusive; further: nearly all actives have a fitted effect of over 50% in size)
In short: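 Luminescent reporter read-out (ONE-Glo) from NTP's ERR cell line after 18 h treatment at 37 C with DMSO-dissolved Tox21 compounds; cells pre-plated 6 h beforehand at 2,000 per well.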

[7] = qHTS assay to identify small molecule agonists of the estrogen related receptor (ERR) signaling pathway from Tox21 library (AID 1224849); conditions: ERR reporter cell line, ONE-Glo luciferase, 18 h; at 92.4 µM (top of the series) unless noted; further: nearly all actives have a fitted effect of over 15% in size
In short: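 Six hours post-seeding at 37 C/5% CO2, ERR cells receive DMSO-solubilised compounds; after 18 h at 37 C, ONE-Glo reagent is applied and luminescence recorded.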

[8] = qHTS RealTime-Glo MT Cell Viability Assay in HepG2 cells - 24 hour (AID 1224867; active means well fitted curve in the direction sought with a large enough effect in the repeat runs; an effect the other way counts as inactive or inconclusive; further: nearly all actives have a fitted effect of over 50% in size)
In short: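 Real-time, nonlytic viability: 600 HepG2 cells/well mixed with NanoLuc enzyme plus prosubstrate; 5 h settle, compound (DMSO) added by pintool; luminescence monitored over 40 h at 37 C.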

[9] = qHTS RealTime-Glo MT Cell Viability Assay in HEK293 cells - 32 hour (AID 1224868; active means well fitted curve in the direction sought with a large enough effect in the repeat runs; an effect the other way counts as inactive or inconclusive; further: top concentration of the series differs between compounds; nearly all actives have a fitted effect of over 50% in size)
In short: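 Cells + reagent dispensed (600 cells/well, HEK293) → 5 h at 37 C/5% CO2 → 23 nL compound in DMSO pinned → 40 h at 37 C → luminescence read at 0, 8, 16, 24, 32, 40 h.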

[10] = A CellTox Green Cytotoxicity Assay to monitor cytotoxicity in HEK293 cells - 0 hour (AID 1224869; active means well fitted curve in the direction sought with a large enough effect in the repeat runs; an effect the other way counts as inactive or inconclusive; further: nearly all actives have a fitted effect of over 50% in size)
In short: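 Seeding of HEK293 cells together with cytotoxicity dye preceded a 5 h incubation at 37 C/5% CO2. Test compounds in DMSO were then added and fluorescence monitored across 40 h.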
On the % scale 0 is the no-effect control and ±100 the full control effect.

Thyrotropin receptor (Homo sapiens), sequence (P16473 whole entry, looked up): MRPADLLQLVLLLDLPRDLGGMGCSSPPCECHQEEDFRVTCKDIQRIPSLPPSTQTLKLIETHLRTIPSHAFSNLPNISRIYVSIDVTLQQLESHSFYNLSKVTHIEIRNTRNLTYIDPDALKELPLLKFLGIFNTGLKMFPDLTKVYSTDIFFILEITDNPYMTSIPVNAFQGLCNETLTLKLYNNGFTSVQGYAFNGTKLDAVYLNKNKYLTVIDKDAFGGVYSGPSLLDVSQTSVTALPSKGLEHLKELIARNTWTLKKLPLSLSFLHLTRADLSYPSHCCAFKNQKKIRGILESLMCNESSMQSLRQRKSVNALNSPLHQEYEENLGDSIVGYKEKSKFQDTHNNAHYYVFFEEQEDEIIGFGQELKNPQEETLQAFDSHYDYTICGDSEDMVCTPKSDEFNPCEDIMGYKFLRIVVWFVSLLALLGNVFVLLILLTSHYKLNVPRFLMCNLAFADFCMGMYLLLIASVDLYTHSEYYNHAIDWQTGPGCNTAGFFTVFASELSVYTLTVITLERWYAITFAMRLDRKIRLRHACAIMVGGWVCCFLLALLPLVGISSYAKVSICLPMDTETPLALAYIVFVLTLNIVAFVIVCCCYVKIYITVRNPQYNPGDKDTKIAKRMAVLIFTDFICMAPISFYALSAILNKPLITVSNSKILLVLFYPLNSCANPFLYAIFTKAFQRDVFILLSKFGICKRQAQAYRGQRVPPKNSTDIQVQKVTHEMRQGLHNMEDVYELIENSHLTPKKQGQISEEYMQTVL

OC[C@H]1O[C@@H]2O[C@H]3[C@H](O)[C@@H](O)[C@@H](O[C@H]4[C@H](O)[C@@H](O)[C@@H](O[C@H]5[C@H](O)[C@@H](O)[C@@H](O[C@H]6[C@H](O)[C@@H](O)[C@@H](O[C@H]7[C@H](O)[C@@H](O)[C@@H](O[C@H]8[C@H](O)[C@@H](O)[C@@H](O[C@H]9[C@H](O)[C@@H](O)[C@@H](O[C@H]1[C@H](O)[C@H]2O)O[C@@H]9CO)O[C@@H]8CO)O[C@@H]7CO)O[C@@H]6CO)O[C@@H]5CO)O[C@@H]4CO)O[C@@H]3CO
inactive: outcome [1] | Potency [2] | outcome [3] | outcome [4] | Potency [5] | Potency [6] | activity change, positive = activation [7] 0.681% [at 42.5 µM] | outcome [8] | Potency [9] | Potency [10]

NCCNC(=O)c1ccc(Cl)cn1
inactive: outcome [1] | Potency [2] | outcome [3] | outcome [4] | Potency [5] | Potency [6] | outcome [8] | Potency [9] | Potency [10]

COc1nc(C)nc(N)n1
inactive: outcome [1] | Potency [2] | outcome [3] | outcome [4] | Potency [5] | outcome [8] | Potency [9]

C1CCCCCCCCCCC1
inactive: activation [1] -4.17% [at 19 µM] | activity change, negative = cytotoxicity [2] 3.97% [at 15.8 µM] | activation (H2AX phosphorylation) [3] 1.29% [at 31.6 µM] | activation [4] 0.351% [at 15.8 µM] | activity change, negative = cytotoxicity [5] 0.456% [at 31.6 µM] | activity, negative = inhibition [6] -2.47% [at 19 µM] | activity change, positive = activation [7] -0.61% [at 19 µM] | activity change, negative = cytotoxicity [8] 3.08% [at 15.8 µM] | cytotoxicity [10] -14.8% [at 15.8 µM]

CCO[Si](CCCN=C=O)(OCC)OCC
inactive: outcome [1] | Potency [2] | outcome [3] | outcome [4] | Potency [5] | Potency [6] | activity change, positive = activation [7] -6.45% | outcome [8] | Potency [9] | Potency [10]

COCCOC(=O)CC#N
inactive: outcome [1] | Potency [2] | outcome [3] | outcome [4] | Potency [5] | outcome [8] | Potency [9]

CCCCc1ccc2cccc(S(=O)(=O)O)c2c1
inactive: outcome [1] | Potency [2] | outcome [3] | outcome [4] | Potency [5] | Potency [6] | outcome [8] | Potency [9] | Potency [10]

C=C(C)C(=O)OCCC(C)OC(=O)C(=C)C (stereo not drawn)
inactive: outcome [1] | Potency [2] | outcome [3] | outcome [4] | Potency [5] | Potency [6] | activity change, positive = activation [7] 3.72% | outcome [8] | Potency [9] | Potency [10]

COC(=O)CCCCCCCCC(=O)OC
inactive: outcome [1] | Potency [2] | outcome [3] | outcome [4] | Potency [5] | Potency [6] | activity change, positive = activation [7] 0.842% | outcome [8] | Potency [9] | Potency [10]

O=C(O)c1cccc(C(=O)O)n1
inactive: outcome [1] | Potency [2] | outcome [3] | outcome [4] | Potency [5] | Potency [6] | outcome [8] | Potency [9] | Potency [10]

CC1CCN(CCCC(=O)c2ccc(F)cc2)CC1
inactive: outcome [1] | Potency [2] | outcome [3] | outcome [4] | Potency [5] | Potency [6] | activity change, positive = activation [7] 6.1% [at 42.5 µM] | outcome [8] | Potency [9]

CN(C)N=Nc1ccccc1
inactive: outcome [1] | Potency [2] | outcome [3] | outcome [4] | Potency [5] | Potency [6] | activity change, positive = activation [7] 9.49% | outcome [8] | Potency [9] | Potency [10]

CCCCCCOC(=O)CC(CC(=O)OCCCCCC)(OC(=O)CCC)C(=O)OCCCCCC
inactive: outcome [1] | Potency [2] | outcome [3] | outcome [4] | Potency [5] | Potency [6] | outcome [8] | Potency [9] | Potency [10]

CC(C)[C@H](N)C(=O)OCCOCn1cnc2c(=O)[nH]c(N)nc21
inactive: outcome [1] | Potency [2] | outcome [3] | outcome [4] | Potency [5] | outcome [8] | Potency [9] | Potency [10]

C=CCn1c(=O)n([C@@H]2O[C@H](CO)[C@@H](O)[C@H]2O)c2nc(N)[nH]c(=O)c21
inactive: outcome [1] | Potency [2] | outcome [3] | outcome [4] | Potency [5] | outcome [8] | Potency [9] | Potency [10]

CC(=O)NC(Cc1ccccc1)C(=O)O (stereo not drawn)
inactive: outcome [1] | Potency [2] | outcome [3] | outcome [4] | Potency [5] | outcome [8] | Potency [9] | Potency [10]

CCCCCC[C@@H](CCC)C(=O)O
inactive: outcome [1] | Potency [2] | outcome [3] | outcome [4] | Potency [5] | outcome [8] | Potency [9]

COc1cc(O)cc(O)c1
inactive: outcome [1] | Potency [2] | outcome [3] | outcome [4] | Potency [5] | outcome [8] | Potency [9] | Potency [10]

CC/C=C\C#N
inactive: outcome [1] | Potency [2] | outcome [3] | outcome [4] | Potency [5] | outcome [8] | Potency [9] | Potency [10]

C=CC(=O)OCCCCCC
inactive: outcome [1] | Potency [2] | outcome [3] | outcome [4] | Potency [5] | outcome [8] | Potency [9] | Potency [10]

CC(C)(C)CC(C)(C)N
inactive: outcome [1] | Potency [2] | outcome [3] | outcome [4] | Potency [5] | outcome [8] | Potency [9] | Potency [10]

NCCN1CCNC1=O
inactive: outcome [1] | Potency [2] | outcome [3] | outcome [4] | Potency [5] | outcome [8] | Potency [9] | Potency [10]

CC(C)=CC(=O)O
inactive: outcome [1] | Potency [2] | outcome [3] | outcome [4] | Potency [5] | outcome [8] | Potency [9] | Potency [10]

C=CCOc1nc(OCC=C)nc(OCC=C)n1
inactive: outcome [1] | Potency [2] | outcome [3] | outcome [4] | Potency [5] | outcome [8] | Potency [9] | Potency [10]

OCC(CO)(CO)COCC(CO)(CO)CO
inactive: outcome [1] | Potency [2] | outcome [3] | outcome [4] | Potency [5] | outcome [8] | Potency [9] | Potency [10]
